Screening results from PubChem BioAssay.
HepG2 viability: HepG2 cytotoxicity, counter-screen for TGF-b inhibitors; HepG2 CAGA-GFP viability, ATP luminescence, 18 h; hit rate 0.76% among 410,000; Potency, µM (series often up to 46.1 µM), inactives show at the top dose activity change, negative = cytotoxicity, usual class: cytotoxic
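HepG2 CAGA-GFP cells (1000/well, DMEM with 1% FBS) received compound, then TGF-beta at 500 pg/mL final, and were incubated 18 hours at 37 degrees C. Viability was read by CellTiter-Glo luminescence. Media-only wells were set as complete cell-killing and DMSO as no toxicity.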
TDP1 cell noCPT: qHTS for Inhibitors of human tyrosyl-DNA phosphodiesterase 1 (TDP1): qHTS in cells in absence of CPT; DT40 Tdp1-/- hTDP1 cells, no CPT, ATP luminescence, 48 h; hit rate 15% among 420,000; Potency, µM (series often up to 46.2 µM), for inactives: at the highest dose activity change, negative = growth inhibition, actives largely listed as inhibitors; also: % is scaled to controls: 0 for no effect and ±100 for the full control effect; nearly all actives have a fitted effect of over 55% in size
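Growth of hTDP1-complemented DT40 Tdp1-knockout cells is measured by ATP luminescence after at least 48 hr compound exposure at 37 °C, with DMSO substituting for the 20 nM CPT used in the parallel screen.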
TDP1 cell CPT: growth inhibition of DT40 Tdp1-/-;hTDP1 cells with camptothecin (screen for TDP1 inhibitors); chicken DT40 Tdp1-/-;hTDP1 cells + 20 nM CPT, ATP luminescence, 48 h; Potency, µM (series often up to 46.2 µM), for inactives: at the highest dose activity change, negative = growth inhibition, hits mostly inhibitors; hit rate 12% among 420,000; also: % is scaled to controls: 0 for no effect and ±100 for the full control effect; nearly all actives have a fitted effect of over 55% in size
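Cell growth measured by CellTiter-Glo luminescence after a minimum 48 h, 37 C compound exposure with 20 nM CPT in Tdp1-knockout DT40 cells stably expressing hTDP1, seeded 400/well; qHTS titration format.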
TGFb SMAD3 inh: TGF-b pathway inhibition; HepG2 CAGA-GFP TGF-b/SMAD3 reporter, GFP fluorescence, 18 h; TGF-beta stimulated, 500 pg/mL final; hit rate 1.2% among 410,000; Potency, µM (titrated, usually from 46.1 µM), for inactives: at the top dose activity, negative = inhibition, hits mostly inhibitors; AID 588855; also: % is scaled to controls: 0 for no effect and ±100 for the full control effect; nearly all actives have a fitted effect of over 65% in size
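HEPG2 CAGA-GFP, 1000 cells/well; 2 h settle, 37 C; cpd via pin tool; TGF-b 500 pg/mL final; 18 h, 37 C; GFP imaging ex488/em500-530; %Activity normalised to -TGF-b and +DMSO controls; CRC fit, curve class.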
HT1080 IDH1KD tx: kills HT-1080 cells with IDH1 knockdown; AID 686971; HT-1080 IDH1 knockdown viability, ATP luminescence, 48 h; hit rate 2% among 360,000; Potency, µM (top dose mostly 46.1 µM), for the others: at the highest dose activity, negative = toxicity, hits mostly cytotoxic;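 also: 0% = DMSO wells and -100% = cell-free medium wells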
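Cytotoxicity counter-line: IDH1KD HT-1080, 48 h, CellTiter-Glo. Curves classed by r2, magnitude and activity.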
HT1080NT lethal: kills 2HG-producing HT-1080-NT fibrosarcoma cells; Potency, µM (top dose mostly 46.1 µM), inactives show at the highest dose activity, negative = less viability, most hits filed as cytotoxic; AID 686970; HT-1080-NT fibrosarcoma viability, CellTiter-Glo ATP luminescence, 48 h; hit rate 1.6% among 360,000;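 also: NT is the 2HG producing partner of a matched IDH1 knockdown line; 0% = DMSO-treated cells and -100% = media-only wells without cells; nearly all actives have a fitted effect of over 55% in size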
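HT-1080-NT; 750 cells/well; 5% FBS RPMI; 48 h compound, 37 degrees C; CellTiter-Glo luminescence; curve fitting and curve-class assignment.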
The depositor's hits bear a star. A selection: hits, their analogues and other compounds. The true share with any hit is near 17%. Calls follow the shape of the dose curve; as a rule, active = well fitted curve in the direction sought with a large enough effect; inconclusive = small, poorly fitted or top-dose-only effect, or another doubt; inactive = no such curve, though single readings can be large; an effect the other way counts as inactive or inconclusive. Potency is read from the fitted curve at half-maximal effect.

Screening COc1ccc(CNC(=O)c2cc(=O)c3ccccc3o2)cc1 returned HepG2 viability 5%, TDP1 cell noCPT -29%, TDP1 cell CPT inconclusive, TGFb SMAD3 inh -12%, HT1080 IDH1KD tx 13% and HT1080NT lethal 0%.
Cc1cc2nc(C3CCCCC3)c(Cc3cccc(F)c3)n2c(C)c1Br was read as HepG2 viability -39%, TDP1 cell noCPT inconclusive, TDP1 cell CPT 16µM*, TGFb SMAD3 inh -8%, HT1080 IDH1KD tx -28% and HT1080NT lethal -27%.
`COc1ccc(N/N=C(\C#N)C(=N)SCc2ccccc2)cc1` gave HepG2 viability 1%, TDP1 cell noCPT 7.3µM*, TDP1 cell CPT 4.6µM*, TGFb SMAD3 inh inconclusive, HT1080 IDH1KD tx -2% and HT1080NT lethal -15%.
CS(=O)(=O)N(CC(=O)N1CCC(C(N)=O)CC1)c1cc(C(F)(F)F)ccc1Cl was read as HepG2 viability 29%, TDP1 cell noCPT -4%, TDP1 cell CPT 0%, TGFb SMAD3 inh 1%, HT1080 IDH1KD tx 3% and HT1080NT lethal 10%.
Screening Cc1onc(-c2ccccc2)c1C(=O)OCC(=O)c1ccc[nH]1 returned HepG2 viability -3%, TDP1 cell noCPT inconclusive, TDP1 cell CPT inconclusive, TGFb SMAD3 inh -14%, HT1080 IDH1KD tx 10% and HT1080NT lethal 5%.
Screening CCOC(=O)c1noc2ncnc(N3CCN(c4ccccc4OC)CC3)c12 returned HepG2 viability -18%, TDP1 cell noCPT 2.9µM*, TDP1 cell CPT 4.6µM* and TGFb SMAD3 inh inconclusive.
Cc1cccc(/C=N/n2c(-c3cc(-c4ccccc4)n[nH]3)n[nH]c2=S)c1 was read as HepG2 viability -51%, TDP1 cell noCPT inconclusive, TDP1 cell CPT 16µM*, TGFb SMAD3 inh inconclusive, HT1080 IDH1KD tx 14% and HT1080NT lethal 0%.
Screening COc1cc(/C=C2\SC(=Nc3ccc(Cl)c(C(=O)O)c3)NC2=O)c(Br)c(Br)c1O returned HepG2 viability 8%, TDP1 cell noCPT 3%, TDP1 cell CPT -1%, TGFb SMAD3 inh 109%, HT1080 IDH1KD tx 1% and HT1080NT lethal 0%.
For CCCN(CCC)C(=S)NC(=O)c1ccc(Cl)cc1Cl the results were HepG2 viability -18%, TDP1 cell noCPT inconclusive, TDP1 cell CPT 18µM*, TGFb SMAD3 inh inconclusive, HT1080 IDH1KD tx 2.5µM* and HT1080NT lethal 3.2µM*.
`COc1ccc(NC(=S)N2CCC(NC(=O)c3ccc(F)cc3)CC2)cc1` gave HepG2 viability -1%, TDP1 cell noCPT -19%, TDP1 cell CPT -22%, TGFb SMAD3 inh 2%, HT1080 IDH1KD tx 0% and HT1080NT lethal 25%.
For CC(C)NCCCCOc1ccc(Br)cc1Cl the results were HepG2 viability -32%, TDP1 cell noCPT 18µM*, TDP1 cell CPT 23µM*, TGFb SMAD3 inh 5%, HT1080 IDH1KD tx inconclusive and HT1080NT lethal inconclusive.
CCOc1ccc(C(C(=O)NCC2CCCO2)N(Cc2cccs2)C(=O)c2snc(C(N)=O)c2N)cc1 (stereo not drawn) was read as HepG2 viability -3%, TDP1 cell noCPT 9.2µM*, TDP1 cell CPT 23µM*, TGFb SMAD3 inh -2%, HT1080 IDH1KD tx 25% and HT1080NT lethal -2%.
Screening COc1cccc(C(=O)OCC(=O)NCC2CCCO2)c1 (stereo not drawn) returned HepG2 viability -4%, TDP1 cell noCPT -11%, TDP1 cell CPT -11%, TGFb SMAD3 inh -18%, HT1080 IDH1KD tx 17% and HT1080NT lethal 11%.
Screening CCCSCCCNC(=O)CN1C(=O)CCn2nc(-c3cn(C)c4ccccc34)cc21 returned HepG2 viability -28%, TDP1 cell noCPT inconclusive, TDP1 cell CPT inconclusive and TGFb SMAD3 inh -23%.
